# An excerpt weighted towards active compounds, which were near 3.5% of everything screened.
# UGM FP inh = inhibitors of M. tuberculosis UDP-galactopyranose mutase | P9WIQ1 | purified UGM, fluorescence polarization probe displacement | inhibition, % at 10 µM | 320,000 tested, 0.06% active; in the data active = inhibition above about 10%, passing the limit was not always enough
# Target sequence (P9WIQ1 whole entry, looked up): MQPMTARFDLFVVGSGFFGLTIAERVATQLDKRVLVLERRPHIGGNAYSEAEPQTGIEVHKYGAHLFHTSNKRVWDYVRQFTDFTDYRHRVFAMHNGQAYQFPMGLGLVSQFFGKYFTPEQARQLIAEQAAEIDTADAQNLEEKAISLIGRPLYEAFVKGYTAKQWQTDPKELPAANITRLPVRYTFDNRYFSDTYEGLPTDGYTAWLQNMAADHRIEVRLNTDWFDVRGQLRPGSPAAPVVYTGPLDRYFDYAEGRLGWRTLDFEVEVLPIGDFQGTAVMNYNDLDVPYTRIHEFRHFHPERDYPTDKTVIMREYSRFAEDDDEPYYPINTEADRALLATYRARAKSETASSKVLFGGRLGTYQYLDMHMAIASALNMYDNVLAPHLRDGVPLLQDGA
# FBA Mtb inh = Mtb fructose-bisphosphate aldolase inhibition. inhibition, % at 1 µM. 360,000 tested, 2.3% active. AID 588726. P9WQA3. purified M. tuberculosis FBA, fluorescence read-out; in the data active = inhibition above about 27%;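 note: 0% = vehicle and 100% = reference inhibitor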
# Rv3671c protease = Rv3671c (M. tuberculosis) protease inhibition. P9WHR9. 320,000 tested, 0.048% active. inhibition, % at 5.96 µM. AID 2606; in the data active = inhibition above about 38%;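 note: extracellular domain of Rv3671c used as enzyme; 0% = enzyme with DMSO and 100% = no enzyme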
# Mtb betalactam = beta-lactam sensitization of Mtb H37Rv; M. tuberculosis H37Rv growth with meropenem, percent inhibition; inhibition, % at 25 µM; 330,000 tested, 0.27% active; call rule not given here;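 note: growth measured after seven days incubation then overnight dye step; 0% = bacteria only wells and 100% = bacteria with antibiotic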
# GDH-TPI counter = counter-screen for M. tuberculosis FBA inhibitors: GDH-TPI coupled enzymes; inhibition, % at 4.8 µM; GDH-TPI coupled enzyme counterscreen, NADH absorbance; 360,000 tested, 1.2% active; in the data active = inhibition above about 30%;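 note: 0% = DMSO wells and 100% = wells lacking the enzyme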
# Numbers without * were called inactive; x = no result given; + = active, no number.
SMILES,UGM FP inh,FBA Mtb inh,Rv3671c protease,Mtb betalactam,GDH-TPI counter
Cc1noc(/C=C/N(C)C)c1S(=O)(=O)N1CCC(C(=O)Nc2ccc(Cl)cc2)CC1,1.6,0.1,-47.0,-4.0,27.8
COc1cc(/C=C2\SC(=O)N(CC(=O)Nc3cccc(C)c3)C2=O)ccc1OC(C)C(=O)O (stereo not drawn),-1.1,-0.3,-3.1,1.9,18.4
Cc1ccc(C)n1-c1nccc(-c2cccs2)n1,0.3,161.1*,6.0,6.8,-5.3
Cc1ccc(CNC(=O)c2ccc(N3CCC4(CC3)CC(c3ccccc3)=NO4)c(N)c2)cc1,2.6,5.0,3.8,3.0,0.0
Cc1nc(-c2noc(-c3ccc(Cl)cc3)n2)c(C(F)(F)F)o1,-2.4,-1.0,3.0,2.3,7.3
Cc1ccc(/C=C/C2=NN(C)C(=O)CC2)cc1,1.1,2.7,6.5,-0.2,15.5
CCN(CC)Cc1c(O)ccc2c(=O)c(Oc3ccccc3OC)c(C)oc12,2.7,+,-0.6,-4.1,21.7
CCCCn1c(N)c(N(C)C(=O)c2ccccc2Oc2ccccc2)c(=O)[nH]c1=O,-1.5,2.4,3.1,-4.7,9.2
COc1ccc(/C=C2\SC(=O)N(CC(=O)Nc3cccc(C)c3)C2=O)cc1O,-2.3,-2.4,-53.9,4.3,47.1*
Cc1ccc(C(=O)N/C(=C\c2ccc(Cl)cc2)C(=O)NCC2CCCO2)cc1 (stereo not drawn),-0.5,1.6,6.6,0.8,5.2
CNc1nc(N)nc(OC(C(F)(F)F)C(F)(F)F)n1,-4.4,-0.3,0.1,-6.2,-8.5
O=C(c1cc2c(s1)-c1ccccc1OC2)N1CCC2(CC1)OCCO2,2.1,+,-6.8,-2.7,39.6*
O=c1[nH]c(/C=C\c2cccc(O)c2)nc(O)c1[N+](=O)[O-],0.0,-7.0,-2.8,2.9,34.7*
CN(/N=C/c1ccncc1)c1cnc2ccccc2n1,-1.8,-5.3,2.2,x,32.6*
NC(=S)N/N=C/c1ccc(-c2ccc(SC(F)F)cc2)o1,-3.6,8.6,4.5,94.0,44.8*
Clc1ccccc1CN1CCN(/N=C/C=C\c2ccco2)CC1,2.8,-0.6,-2.8,-3.9,6.9
CCN(CC)c1ccc(C=C2C(=O)OC(C)(C(C)(C)C)OC2=O)cc1 (stereo not drawn),2.3,-1.1,-22.0,-4.2,35.9*
Cc1cc(=O)oc2cc(NS(=O)(=O)c3ccccc3)ccc12,-1.4,x,-2.8,1.5,36.5*
Nc1ccc(-c2ncc(-c3ccccc3)o2)cc1,-0.9,+,-4.5,10.9,26.8
COc1ccc(/C=N/Nc2ncc(C(F)(F)F)cc2Cl)cc1OC,-0.1,5.7,-2.6,-4.8,41.3*
C/C=C(\C)C(=O)OC1c2c(ccc3ccc(=O)oc23)OC(C)(C)C1OC(C)=O (stereo not drawn),1.3,9.2,-4.6,0.3,19.4
CC(=O)c1ccc(NC(=O)c2cnn3ccccc23)cc1,2.0,1.9,-3.1,-7.5,35.9*
C[C@H](O)[C@H](O)[C@H]1CNc2nc(N)[nH]c(=O)c2N1,1.8,73.4*,4.7,4.0,17.9
O=C1Nc2ccc(S(=O)(=O)NCCC3=CCCCC3)c3cccc1c23,-1.2,13.1,-12.3,-3.7,-3.2
CC(C)(C)NC(=O)CN1CCCN(C(=O)c2cccc(S(=O)(=O)N3CCc4ccccc43)c2)CC1,-0.4,-0.5,6.9,-2.7,0.4
SMILES,UGM FP inh,FBA Mtb inh,Rv3671c protease,Mtb betalactam,GDH-TPI counter
C=C(C)Cn1c(=O)c2c(nc3n2CC(C)CN3Cc2ccccc2)n(C)c1=O (stereo not drawn),-0.5,1.5,-4.6,-6.3,5.2
CN(C(=O)c1ccc(N2CCCCC2)c([N+](=O)[O-])c1)C1(C)CCS(=O)(=O)C1 (stereo not drawn),4.0,3.2,2.6,2.5,17.9
CCC(=O)N1N=C(c2cccs2)CC1c1ccco1 (stereo not drawn),-0.4,2.7,-4.7,-0.2,1.8
O=C(CC(=O)NC1CCCCC1)N/N=C/c1cccc2ccccc12,0.7,0.9,5.8,-22.1,31.2*
CC(C)C[C@H](NC(=O)CCCn1nnc2ccccc2c1=O)C(=O)O,1.3,-0.5,0.7,1.9,58.9*
O=C(CC(=O)NC1CCCCC1)N/N=C/c1ccccc1Cl,-3.5,-1.0,5.3,-0.2,-0.7
CCc1ccccc1NC(=O)N1CCc2ccccc2C1,-3.6,-1.0,x,-3.9,-5.2
Cc1cccc(NC(=O)c2cc3c(=O)n4ccccc4nc3n(CC(C)C)c2=N)c1,-1.8,-0.1,0.2,-3.9,-5.3
CNS(=O)(=O)c1cccc(C(=O)NCC(c2ccco2)N(C)C)c1 (stereo not drawn),1.1,1.7,-10.4,-5.2,-5.2
CCn1c(O)c(N=Nc2ccc(Cl)c(C(=O)O)c2)c2ccccc21,0.7,-19.5,5.0,-5.5,35.0*
Cn1c(O)c(C=NC2CCN(Cc3ccccc3)CC2)c(=O)[nH]c1=O,-1.5,-4.9,1.3,-0.9,0.5
COc1ccc(-c2cc(=O)c3ccccc3o2)cc1,1.9,+,-5.7,-5.2,32.4*
Cc1ccc(C(=O)N/C(=C\c2ccc(-c3cc(Cl)ccc3Cl)o2)C(=O)NCc2cccnc2)cc1,-0.4,8.6,-26.3,92.4,40.2*
CCOc1ccc2noc3c2c1C(=O)c1ccccc1-3,20.9*,-5.9,-8.4,5.4,-2.4
Oc1ccccc1C=NNc1nc2ccccc2s1,x,2.7,x,x,23.8
CCCCOC(=O)Nc1nnc(CCc2ccccc2)s1,1.1,5.6,-7.8,-2.3,-0.8
Cc1c(C)c2c(OCC(=O)N[C@@H](CC(C)C)C(=O)O)cc3c(c2oc1=O)CCC(C)(C)O3,0.0,+,x,2.4,18.4
c1ccc(CSc2nccc(-c3ccco3)n2)cc1,2.1,-0.4,-2.7,9.3,13.1
Cc1nc(N2CCN(C)CC2)c2sc(=S)n(C)c2n1,-3.3,1.9,1.2,-4.8,16.8
CC(C)n1ncc2c(C(=O)N3CCN(S(=O)(=O)c4cccc(F)c4)CC3)cc(C3CC3)nc21,x,5.7,x,x,-4.4
CC1(C)CC(N2CCN(c3ccccc3)CC2)=CC(=[N+]2CCCC2)C1,1.1,-5.8,-2.2,3.9,45.4*
Cc1ccc(S(=O)(=O)c2c(C)nn(C(C)(C)C)c2OC(=O)c2ccco2)cc1,-1.0,189.2*,2.1,4.4,2.9
COc1cc(/C=N/N(C)c2ccccc2)cc(Cl)c1O,0.0,-4.1,12.7,96.3,40.5*
Cc1nn(-c2ccccc2)c(C)c1CCC(=O)O,0.8,1.6,6.2,-1.8,-8.1
CCN(CC)S(=O)(=O)c1ccc2nc(NC(=O)c3cccs3)sc2c1,-0.8,19.4,-48.9,45.6,35.5*
N#C/C(=C\c1cc2c(cc1Br)OCO2)c1ccc(C(=O)O)cc1,5.7,0.3,5.9,-0.2,31.4*
CCOC(=O)N1CCN(C(=O)c2cc3ccc(OC)cc3[nH]2)CC1,0.3,1.1,-10.6,-3.6,6.3
COc1cc(NC(=O)Nc2cccc(Cl)c2)c(C(=O)O)cc1OC,1.9,145.7*,1.5,2.3,13.9
Cc1ccc(C(C)C)c(OC/C(O)=C(\C#N)c2nc3ccccc3[nH]2)c1,1.5,-1.8,3.1,-6.2,-2.4
Cc1cccn2c(=O)c3cc(C(=O)NCc4ccco4)c(=N)n(C(C)C)c3nc12,2.1,+,-6.4,7.6,3.9
